Reference: PubChem BioAssay (NCI)
Compounds without any hit were thinned out: in the full panel of roughly 79,000, 15% have a hit. No stated cut-off is given here; in the data, active means growth inhibition above about 70%; inactive means the rest.

What was measured:
[1] = NCI Yeast Anticancer Drug Screen. Data for the rad50 strain (AID 155);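 further: 0% = growth of vehicle-only cultures of the same strain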; conditions: S. cerevisiae rad50 strain growth inhibition; at 50.0 µM; active compounds read high
How it was run: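 Inhibition values express reduced yeast growth in compound-treated cultures relative to vehicle-treated controls.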

[2] = NCI Yeast Anticancer Drug Screen. Data for the mec2-1 strain (AID 157); conditions: S. cerevisiae mec2-1 strain, at 50.0 µM, active compounds read high
How it was run: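 Each compound was tested on mec2-1 yeast, a strain altered in DNA damage repair or cell cycle control. Growth inhibition is reported relative to vehicle.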

[3] = NCI Yeast Anticancer Drug Screen. Data for the sgs1 mgt1 strain (AID 161);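 further: 0% = growth of cultures given vehicle only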; conditions: S. cerevisiae sgs1 mgt1 strain, at 50.0 µM, active compounds read high
How it was run: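 Test agents were incubated with a DNA-repair-mutant yeast strain. Growth was then read and compared against vehicle-treated controls.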

[4] = NCI Yeast Anticancer Drug Screen. Data for the cln2 rad14 strain (AID 165);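 further: 0% = growth equal to vehicle treated cultures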; conditions: S. cerevisiae cln2 rad14 strain, at 50.0 µM, active compounds read high
How it was run: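 Test compounds were added to cln2 rad14 yeast cultures; inhibition of growth was then determined by comparison with vehicle treatment.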

[5] = NCI Yeast Anticancer Drug Screen. Data for the bub3 strain (AID 167); conditions: S. cerevisiae bub3 mutant strain, at 50.0 µM, active compounds read high
How it was run: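 Steps: expose the mutant yeast strain to compound; grow alongside vehicle-treated cultures; measure growth; express inhibition against the vehicle cultures.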

[6] = NCI Yeast Anticancer Drug Screen. Data for the mlh1 rad18 strain (AID 175); conditions: S. cerevisiae mlh1 rad18 strain growth inhibition; at 50.0 µM; active compounds read high
How it was run: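 Inhibition values reflect reduced growth of mutant yeast versus vehicle-treated controls following compound exposure; the mutations affect DNA damage repair.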

Measured: growth inhibition

COC/C=C(\C)CC/C=C(\C)CCC=C(C)C
inactive: [1] -8.2% | [2] 0.95% | [3] -1.2% | [4] 22.6% | [5] -27.3% | [6] 2.95%

CCCCCC1CCC(O)CC1 (stereo unspecified)
inactive: [1] 16.1% | [2] 6.55% | [3] 21.1% | [4] -61.4% | [5] 4.2% | [6] -7.55%

CC(=O)N1CCN(c2ccccc2Cl)CC1
inactive: [1] -10% | [2] -17.2% | [3] -18.4% | [4] -3.45% | [5] -10.6% | [6] -22.7%

Cc1c(Cl)cccc1NC(=O)OC/C=C/c1ccccc1
inactive: [1] 3.2% | [2] 33.2% | [3] 14.8% | [4] -9.35% | [5] 5.6% | [6] -10.9%

COC(=O)C1=Cc2cc(OC)c(OC)cc2[C@H](c2ccc(OC)c(OC)c2)C1C(=O)OC (stereo partly specified)
inactive: [1] -6.8% | [2] -11.7% | [3] -31.4% | [4] 0.95% | [5] 18.2% | [6] 1.45%

COc1cc(C2c3cc4c(cc3OC(NNC(N)=S)C2C)OCO4)cc(OC)c1OC (stereo unspecified)
inactive: [1] -4% | [2] -17.4% | [3] 2.5% | [4] -0.2% | [5] 6.95% | [6] -9.9%

OC1CCCNC1 (stereo unspecified)
inactive: [1] 16.9% | [2] -4.5% | [3] 21.1% | [4] 18.1% | [5] 14.5% | [6] 30.2%

CC12CC(=O)NC(=O)N1CCS2 (stereo unspecified)
inactive: [1] 3.7% | [2] 5.6% | [3] -1.85% | [4] -20.7% | [5] -13.7% | [6] -6.15%

O=[N+]([O-])c1cc2c3ccccc3c([N+](=O)[O-])cc2c2ccccc12
inactive: [1] -10.2% | [2] -14.8% | [3] -8.6% | [4] -15.2% | [5] -10.5% | [6] 10.7%

CCOC(=O)C(C)(C)Oc1ccc2c(-c3ccccc3)cc(=O)oc2c1
inactive: [1] -9.15% | [2] -8.4% | [3] 0.15% | [4] -13.1% | [5] -19.8% | [6] -25.6%

CC12CCC3c4ccc(OC(=O)c5ccccc5)cc4CCC3C1CC(O)C2 (stereo unspecified)
inactive: [1] -5.5% | [2] 38.1% | [3] 50.2% | [4] 42.7% | [5] 69.6% | [6] 11.9%

Cn1cnc(=O)c2n[nH]nc21
inactive: [1] 3.95% | [2] 16.6% | [3] -1.1% | [4] -1.45% | [5] -11.4% | [6] 0.65%

CC(C(=O)O)/C(=C\c1ccccc1)C(=O)O (stereo unspecified)
inactive: [1] 16.6% | [2] 7.25% | [3] 21.6% | [4] -17.5% | [5] 12.6% | [6] 11.4%

OCCNCc1ccc2c(c1)OCO2
inactive: [1] -4.1% | [2] 3.85% | [3] -9.5% | [4] -4.85% | [5] -5.25% | [6] 1.4%

Nc1nc2c(c(-c3ccc(Cl)cc3)n1)CN(c1ccc(Br)cc1)C2=O
inactive: [1] 40.5% | [2] 0.8% | [3] -4.85% | [4] 12.7% | [5] -3.1% | [6] 11.9%

Cc1ccc(OCC(O)CN2CCN(c3ccc(C)cc3)CC2)cc1 (stereo unspecified)
inactive: [1] 26.6% | [2] -10.4% | [3] 36% | [4] -35.7% | [5] 4.55% | [6] 0.05%

OC1CCCCC1C1CCCCC1 (stereo unspecified)
inactive: [1] 28.9% | [2] 4.45% | [3] 15.2% | [4] 22.3% | [5] -4.4% | [6] 26.7%

CN(C)c1ccc2c(c1)Cc1cc(NC(=O)CCC(=O)O)ccc1-2
inactive: [1] 8.7% | [2] 6.4% | [3] 19.4% | [4] -1.6% | [5] 8.85% | [6] 14.3%

CCCCCCC(N)(CCCCCC)C(=O)Nn1c(C)ccc1C
inactive: [1] 45% | [2] 13.1% | [3] 9.8% | [4] -20.6% | [5] 4.25% | [6] 31.2%

O=C(Nc1cccc2ccccc12)O/N=C/c1ccccn1
inactive: [1] -9.3% | [2] -3.4% | [3] -11.4% | [4] 39.3% | [5] -7% | [6] -1.7%

CCc1nc(N)nc(N)c1-c1ccc(Cl)c(NC(C)=O)c1
inactive: [1] 8.9% | [2] -3.6% | [3] -7.6% | [4] 10.1% | [5] 6.6% | [6] 1.95%
